# Assay outcomes (PubChem BioAssay)
# An excerpt weighted towards active compounds, which were near 5.8% of everything screened.
# PINK1 modulator: modulators of PINK1 expression | PINK1 immunofluorescence, high-content cytometry, 24 h | Potency, µM (series often up to 76.6 µM), for the others: at the top dose activation (PINK1 increase), actives largely listed as activators | hit rate 0.2% among 410,000; active means well fitted activation curve with a large enough effect; inconclusive means small, poorly fitted or top-dose-only effect; cell line not stated here; further: % of control where 0% means no effect; nearly all actives have a fitted effect of over 65% in size
#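 Stable cell line treated 24 h with compounds at 5 concentrations (CCCP controls), then fixed and immunostained for PINK1 plus nuclear and cell stains; PINK1 immunofluorescence quantified by laser-scanning microplate cytometry.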
# KB-3-1 cytotox: KB-3-1 parental cell cytotoxicity; AID 1347075; hit rate 1.4% among 400,000; Potency, µM (highest dose often 46.1 µM), usual class: cytotoxic; KB-3-1 viability, CellTiter-Glo ATP luminescence, 72 h; further: on the % scale 0 is the no-effect control and ±100 the full control effect; nearly all actives have a fitted effect of over 60% in size
#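 Screening of KB-3-1 cells (DMEM, 10% FBS, phenol-red free) ran from lowest to highest compound concentration; after 72 h at 37 °C viability was read luminescently and curves fitted.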
# MCF10A rerep: induces DNA re-replication in MCF 10a normal breast cells; MCF 10A DNA re-replication, Hoechst nuclear intensity, 48 h; Potency, µM (highest dose often 46.1 µM), inactives show at the highest dose activity, positive = re-replication, usual class: activators; hit rate 2.9% among 350,000; further: % of control where 0% means no effect; nearly all actives have a fitted effect of over 50% in size
# SW480 rereplic: induces DNA re-replication in SW480 colon adenocarcinoma cells. SW480 DNA re-replication, Hoechst DNA content imaging, 48 h. hit rate 1.8% among 340,000. Potency, µM (highest dose often 46.1 µM), for the others: at the highest dose re-replication activation, hits mostly activators; further: % of control where 0% means no effect; nearly all actives have a fitted effect of over 55% in size
#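 Compounds, transferred as 23 nL by pin tool, were incubated with cells for 48 hr; DNA content per nucleus was then quantified by Hoechst staining and fluorescence plate imaging.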
# KB-V1 MDR tox: KB-V1 MDR subline cytotoxicity | AID 1347076 | Potency, µM (highest dose often 46.1 µM), most hits filed as cytotoxic | KB-V1 MDR cells viability, CellTiter-Glo, 72 h | hit rate 3.4% among 400,000; further: on the % scale 0 is the no-effect control and ±100 the full control effect; nearly all actives have a fitted effect of over 60% in size
#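 KB-V1 MDR subline cells in DMEM (phenol-red free, 10% FBS) exposed to compounds in qHTS concentration series for 72 h at 37 degrees C. Viability read by CellTiter-Glo luminescence; concentration-effect curves fitted after normalization and correction.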
# ALOX12 inh: ALOX12 (human) lipoxygenase inhibition; P18054; purified 12hLO, xylenol orange hydroperoxide absorbance; Potency, µM (doses to about 108 µM), for the others: top-dose activity change, negative = inhibition, actives largely listed as inhibitors; hit rate 1.1% among 580,000; further: on the % scale 0 is the no-effect control and ±100 the full control effect
# Target sequence (P18054 whole entry, looked up): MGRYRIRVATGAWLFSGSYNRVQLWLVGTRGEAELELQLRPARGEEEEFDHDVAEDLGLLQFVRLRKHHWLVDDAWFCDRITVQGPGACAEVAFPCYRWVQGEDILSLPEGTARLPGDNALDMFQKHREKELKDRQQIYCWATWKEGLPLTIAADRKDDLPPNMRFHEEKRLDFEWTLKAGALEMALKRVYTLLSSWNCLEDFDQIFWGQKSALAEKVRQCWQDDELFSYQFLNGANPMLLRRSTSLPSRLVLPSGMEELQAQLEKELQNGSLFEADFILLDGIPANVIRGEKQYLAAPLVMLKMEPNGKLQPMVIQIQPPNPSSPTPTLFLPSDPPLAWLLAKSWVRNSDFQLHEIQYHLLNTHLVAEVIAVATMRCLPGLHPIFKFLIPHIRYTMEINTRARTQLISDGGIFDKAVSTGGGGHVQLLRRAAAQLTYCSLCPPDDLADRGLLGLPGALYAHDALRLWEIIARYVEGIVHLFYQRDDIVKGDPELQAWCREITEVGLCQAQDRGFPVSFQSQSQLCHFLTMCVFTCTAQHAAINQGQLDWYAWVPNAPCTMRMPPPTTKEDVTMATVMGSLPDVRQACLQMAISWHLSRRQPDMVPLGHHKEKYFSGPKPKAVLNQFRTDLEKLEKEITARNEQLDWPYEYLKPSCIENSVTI
#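 Purified human 12hLO at 150 nM in 25 mM Hepes, 0.01% Triton X-100, pH 7.0, preincubated 15 min at room temperature with compound. Reaction started with 40 uM arachidonic acid, 30 min at room temperature. Hydroperoxide measured by Fe-xylenol orange, 573/405 nm absorbance ratio.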
# * = called active by the depositor; i = inactive; u = inconclusive; x = no result shown; [ ] = dose if it differs, or a comment. Unless noted, the call rests on the fitted dose curve; in most records, active means well fitted curve in the direction sought with a large enough effect; inconclusive means small, poorly fitted or top-dose-only effect, or another doubt; inactive means no such curve, though single readings can be large; an effect the other way counts as inactive or inconclusive. Potency means the concentration at half of the fitted maximal effect.
SMILES,PINK1 modulator,KB-3-1 cytotox,MCF10A rerep,SW480 rereplic,KB-V1 MDR tox,ALOX12 inh
Fc1ccc2[nH]c3c(N4CCc5ccccc5C4)ncnc3c2c1,-2%,u,u,-14%,6.5µM*,134%
O=C(CSc1nnc(-c2ccc(O)cc2)n1Cc1ccco1)c1cccs1,-3%[38.3 µM],i,1%,-4%,i,-22%
COc1cc(/C=N/Nc2ccccc2)ccc1O,11%,i,u,24%,i,u
O=C(CCCSc1nc2ccccc2[nH]1)N1CCN(c2ccccc2)CC1,-2%,i,10%,10%,i,u
CCOCCCNC(=O)/C=C/c1ccc(-c2ccc(F)cc2)s1,x,x,x,x,x,5%
COc1nc(N(C)C)nc(-n2cnc(SCc3ccccc3)n2)n1,x,x,x,x,x,-23%
Cc1csc(NC(=O)Cc2nn(C)c(=O)c3ccccc23)n1,1%,u,-9%,1%,16µM*,-20%
COC(=O)[C@@H]1Cc2c([nH]c3ccccc23)[C@H]2C[C@@H](NCCCn3ccnc3)C[C@@H](c3cccc(Cl)c3)N21,x,x,x,x,x,154%
O=C(COc1ccc(Br)cc1)N(Cc1ccccc1)c1ccccn1,-1%,i,11%,-3%,18µM*,u
CCOCCOC(=O)COc1ccc2c(=O)c(-c3ccc(Cl)cc3)c(C(F)(F)F)oc2c1,x,x,x,x,x,12%
Cc1ccc(S(=O)(=O)c2nc(S(=O)(=O)c3ccccc3)sc2N2CCN(C)CC2)cc1,-2%,u,23µM*,36%,u,-7%
COc1ccc(NC(=O)COc2ccc3c(C)c(C)c(=O)oc3c2)cc1,x,x,x,x,x,-4%
CN(C)C=NC1=NN(c2cccc(C(F)(F)F)c2)CC1,0%,21µM*,14%,-4%[9.22 µM],2.1µM*,u
Cc1ccc(N=C2CCCCCN2C)c(C#N)c1,0%,i,1%,-9%,i,u
O=C(O)CCC(=O)N1Cc2ccccc2CC2(CCCCN2CC2CCCC2)C1 (configuration not stated),x,x,x,x,x,-1%[6.33 µM]
COc1cc(/C=N/OCc2cccc(Br)c2)cc(OC)c1OC,x,x,x,x,x,6%
Cc1nc2nc3ccn(CCCN(C)C)c(=O)c3c(-c3ccccc3)n2n1,x,x,x,x,x,47%
C#CCSC1=C(C#N)C(c2cccs2)C(C(=O)OCC)=C(C)N1 (configuration not stated),10%[38.3 µM],i,14%,4%,10µM*,-11%
CC(C)Cn1c(SCC(N)=O)nnc1-c1cccc(S(=O)(=O)N2CCOCC2)c1,-1%,i,-3%,-6%,i,375%
CC(=O)Cc1nsc(NC(=O)c2ccc(-c3ccccc3Cl)o2)n1,3%,u,12µM*,u,u,0%
Cc1ccc(C)c(OCc2cc(C(=O)N3CCOCC3)no2)c1,-2%,i,18µM*,28%,i,4%
CC(C)N(CC#CCC1(O)c2ccccc2-c2ccccc21)CCO,-6%[38.3 µM],i,1%,-2%,i,7.9µM*
c1ccc(Nc2cc3c(cn2)CN(Cc2cccs2)CCN3)cc1,x,x,x,x,x,-1%[176 µM]
Cc1cccc(CNC(=O)CSc2nc3nc[nH]c3c(=O)[nH]2)c1,x,x,x,x,x,3%
CSc1nc(N2CCCC2)c2c3c(sc2n1)COC(C)(C)C3,x,x,x,x,x,-9%
SMILES,PINK1 modulator,KB-3-1 cytotox,MCF10A rerep,SW480 rereplic,KB-V1 MDR tox,ALOX12 inh
COc1ccc(/C=C/c2c(-c3ccc(OC)cc3)oc(=O)c3cc(OC)c(OC)cc23)cc1,1%,i,3%,7%,i,-18%
O=C(c1ccc(S(=O)(=O)N2CCOCC2)cc1)N1CCN(c2ccccn2)CC1,4%,i,1.5µM*,-39%,i,116%
CC(C)CC(=O)Nc1ccc2nn(-c3ccccc3)nc2c1,5%,i,11%,14%,16µM*,3%
Cc1cc(C)c(C#N)c(SCc2nc3ccccc3[nH]2)n1,1%,i,13µM*,18µM*,i,-3%
COc1cc(CNCCSc2nnnn2C)cc(Br)c1OCc1ccc(F)cc1,0%,u,u,u,u,1%
O=C(CN(Cc1ccccc1)S(=O)(=O)c1ccccc1)N/N=C/c1ccccc1[N+](=O)[O-],3%[38.3 µM],i,14%,2%,23µM*,3%
O=C(CSc1ncnc2nc[nH]c12)N1CCOCC1,0%[38.3 µM],i,8.2µM*,18µM*,i,9%
COc1cccc(-c2cc(C(=O)Nc3ccc(N(C)C(C)=O)cc3)c3cc(Br)ccc3n2)c1,0%,i,u,30%,u,u
CCC[N+](C)(C)c1ccc(/C=C/c2ccncc2)cc1,x,1.5µM*,x,x,i,x
Cc1cccc(/C=C/C(=O)c2ccc([N+](=O)[O-])o2)c1,7%,u,12µM*,u,i,u
O=C(NCc1nnc(SCC(=O)N2CCCc3ccccc32)n1-c1ccccc1)c1cccc2ccccc12,-1%,u,18%,11%,16µM*,-3%
Fc1ccc(C[n+]2csc3ccccc32)cc1,3%,i,u,8%,i,u
O=C(CCCOc1ccccc1)N1CCN(S(=O)(=O)c2ccc(Cl)cc2)CC1,-5%,i,12%,-17%,i,-30%
COc1ccc(C(C[N+](=O)[O-])c2c(C)[nH]n(-c3ccccc3)c2=O)cc1 (configuration not stated),3%,i,12µM*,u,i,u
Cc1cccc(COC[C@H](Cc2ccccc2)N2CCN(C(=O)c3cccc(Cl)c3)CCC2=O)c1,3%,u,x,x,18µM*,-69%
Cc1ccc(C)c(OCc2cc(C(=O)N(C)Cc3nccn3C)no2)c1,0%,i,16%,0%,13µM*,9%
COC(=O)C1=C(C)NC(=O)CC1c1ccccc1F (configuration not stated),1%[38.3 µM],i,5.8µM*,u,i,1%
COC(=O)[C@@H](Cc1c[nH]c2ccccc12)NCc1ccc(B(O)O)cc1,1%,i,-36%,1.2µM*,i,u
CC(C)OC(=O)c1ccc(NC(=O)CSc2cn[nH]c(=O)n2)cc1,x,x,x,x,x,6%
O=C(c1ccc(Br)cc1)c1coc2ccc(O)cc12,2%,i,-1%,u,i,22µM*
COc1ccc(C(=O)c2cnc3ccccc3c2-c2ccccc2)cc1,0%,23µM*,18µM*,u,18µM*,-6%
O=C(/C=C/c1ccccc1)c1ccc2ccccc2c1O,x,x,x,x,x,-4%
COc1ccccc1N1CCN(C(c2ccc(Cl)cc2)c2nnnn2C(C)(C)C)CC1 (configuration not stated),4%,u,-13%,16%,18µM*,-9%
